# Assay outcomes from PubChem.
# Most compounds without a hit are left out; they make up all but 3.9% or so of the library.
# TGFb inhibitor = qHTS for Inhibitors of TGF-b. 1.2% of 410,000 active. Potency, µM (doses to about 46.1 µM), without a hit: top-dose activity, negative = inhibition, usual class: inhibitors. AID 588855, 2011. HepG2 CAGA-GFP TGF-b/SMAD3 reporter, GFP fluorescence, 18 h; TGF-beta stimulated, 500 pg/mL final; also: % is scaled to controls: 0 for no effect and ±100 for the full control effect; nearly all actives have a fitted effect of over 65% in size
#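 First, reporter cells (HEPG2 CAGA-GFP) rested 2 h at 37 degrees C. Next, compounds were pinned in and TGF-beta added to 500 pg/mL final. After 18 h, GFP was imaged per cell and summed per well.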
# HT1080 IDH1KD tx = qHTS for induction of synthetic lethality in tumor cells producing 2HG: qHTS for the HT-1080-IDH1KD cell line; 2% of 360,000 active; HT-1080 IDH1 knockdown viability, ATP luminescence, 48 h; AID 686971, 2013; Potency, µM (series often up to 46.1 µM), inactives show at the top dose activity, negative = toxicity, actives largely listed as cytotoxic;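 also: 0% = DMSO wells and -100% = cell-free medium wells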
#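 Knockdown cells (IDH1KD HT-1080) received compounds 2 h after plating at 750 cells/well and were kept 48 h at 37 °C in 5% FBS RPMI. A CellTiter-Glo luminescence read gave % activity for curve fitting.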
# HT1080-NT tox = qHTS for induction of synthetic lethality in tumor cells producing 2HG: qHTS for the HT-1080-NT fibrosarcoma cell line | HT-1080-NT fibrosarcoma viability, CellTiter-Glo ATP luminescence, 48 h | Potency, µM (highest dose often 46.1 µM), for the others: at the top dose activity, negative = less viability, actives largely listed as cytotoxic | 1.6% of 360,000 active;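 also: NT is the 2HG producing partner of a matched IDH1 knockdown line; 0% = DMSO-treated cells and -100% = media-only wells without cells; nearly all actives have a fitted effect of over 55% in size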
#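 HT-1080-NT fibrosarcoma cells (2HG-overproducing), 750 cells/well in RPMI with 5% FBS, dosed after 2 h and incubated 48 h at 37C. CellTiter-Glo luminescence normalized to DMSO and no-cell wells; concentration-response curves fitted and classed.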
# ATXN viability = Viability Counterscreen for Primary qHTS for Inhibitors of ATXN expression; 0.49% of 400,000 active; S2 cells (HEK-293 line with an ATXN2-luciferase reporter) viability, CellTiter-Fluor protease fluorescence, 24 h; Potency, µM (doses to about 56.7 µM), actives largely listed as cytotoxic; also: nearly all actives have a fitted effect of over 40% in size
# HepG2 viability = qHTS for Inhibitors of TGF-b: Cytotox Counterscreen | AID 588856, 2011 | Potency, µM (top dose mostly 46.1 µM), for the others: top-dose activity change, negative = cytotoxicity, most hits filed as cytotoxic | 0.76% of 410,000 active | HepG2 CAGA-GFP viability, ATP luminescence, 18 h
#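 CellTiter-Glo luminescence gave cytotoxicity after 18 hours at 37 degrees C. The cells were HepG2 CAGA-GFP in 1% FBS DMEM, stimulated with 500 pg/mL TGF-beta after compound addition. %Activity was normalised to no-cell wells (complete cell-killing) and DMSO (no toxicity), and curves were fitted and classified.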
# ATXN2 expr inh = Primary qHTS for Inhibitors of ATXN expression; HEK-293 ATXN2-luciferase reporter, luminescence, 24 h; Potency, µM (titrated, usually from 57 µM), inactives show top-dose activity change, negative = inhibition, actives largely listed as inhibitors; 0.72% of 360,000 active; AID 1745845, 2022; also: % is scaled to controls: 0 for no effect and ±100 for the full control effect; nearly all actives have a fitted effect of over 55% in size
#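 qHTS (up to 57 uM final) was run with 24 h compound exposure of reporter cells at 37 °C. Each well was multiplexed: SteadyGlo luminescence measured ATXN2-luciferase expression after a fluorogenic Gly-Phe-AFC viability readout (25 uM final).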
# The depositor's hits bear a star; i = inactive; ? = inconclusive; / = no result shown; ! = a repeat was not active; [ ] = remark or other dose. Calls follow the shape of the dose curve; as a rule, active = well fitted curve in the direction sought with a large enough effect; inconclusive = small, poorly fitted or top-dose-only effect, or another doubt; inactive = no such curve, though single readings can be large; an effect the other way counts as inactive or inconclusive. Potency is read from the fitted curve at half-maximal effect.
SMILES,TGFb inhibitor,HT1080 IDH1KD tx,HT1080-NT tox,ATXN viability,HepG2 viability,ATXN2 expr inh
COc1ccc(CNC(=O)Cn2ccc3cc(S(=O)(=O)N4CCCCC4)ccc32)cc1OC,?,/,/,i,-3%,-15%
C1=CCOCc2cc(ccc2OCCN2CCCC2)Nc2nccc(n2)-c2cccc(c2)OCC1,/,/,/,/,/,15µM*
O=C(COc1ccc(Br)cc1CNC1CCCCC1)NCCc1ccccc1,?,18µM*,23µM*,?,-49%,-39%
COc1cc(OC)cc(C(=O)O/N=C(\N)c2ccccn2)c1,3%,13%,14%,i,-4%,/
N#C/C(=C(/O)COC(=O)CSc1ccc2ccccc2c1)c1nc2ccccc2[nH]1,-1%,6%,-1%,20µM*,3%,?
O=C(O)c1ccc(O)c2ncc(N3CCOCC3)cc12,/,/,/,/,/,-8%
O=C(NCCN1CCN(c2ccccc2)CC1)c1cccn2c(=O)c3ccccc3nc12,0%,-1%,7%,i,3%,-3%
Cc1ccc2[nH]c3c(c2c1)CCC3=O,1%,-15%,0%,i,-9%,43%
CCCCc1c(-c2ccccc2OC)ncn1CCc1ccc(OC)cc1,/,?,16µM*,/,/,?
Cc1ccsc1/C=N/Nc1nc(=O)[nH]nc1C,?,21µM*,23µM*,i,11µM*,?
COc1cc(/C=N/Nc2nncn2N)ccc1OCc1c(C)no[n+]1[O-],7.1µM*,?,?,i,10µM*,/
COc1cccc(C(=O)NCC2Cc3cccc(-c4cccnc4)c3O2)c1 (stereo unspecified),/,/,/,i,/,/
CC(C)c1cc(C(=O)NC(C)c2ccccc2)no1 (stereo unspecified),4%,/,/,i,-4%,7%
CCN(C(=O)c1nn(-c2ccc(OC)c(Cl)c2)c(=O)c2c1c1ccccc1n2C)c1cc(OC)ccc1OC,-12%,/,/,?,-14%,-2%
COc1cc(/C=C(\C#N)C(N)=O)ccc1OCc1c(C)no[n+]1[O-],-1%,1%,0%,?,-13%,/
Fc1ccccc1/C=C1\CCCC2=C1Nc1nnnn1C2c1ccccc1F (stereo unspecified),?,10µM*,13µM*,i,-64%,-5%
COCCNc1nc(NCCCN2CCCC2=O)c2sc(-c3ccccc3)cc2n1,-10%,?,?,?,-32%,-17%
Cc1n[nH]c(C)c1CCc1nc2c3ccccc3nc(SCC(=O)Nc3ccc(F)cc3)n2n1,?,/,/,?,13µM*,?
CCOC(=O)c1ccc(N2C(=O)c3n[nH]c(-c4ccco4)c3C2c2cccc(O)c2)cc1 (stereo unspecified),13µM*,/,/,?,22µM*,?
CCN1CCN(c2ccc(S(=O)(=O)N3CCCCC3)cc2NC(=O)Cc2ccc(Cl)c(Cl)c2)CC1,16µM*,?,-14%,i,18µM*,-11%
Cc1ccccc1-c1nc(CN2CCC(C(=O)NCCN3CCOCC3)CC2)c(C)o1,5%,-15%,-21%,i,-3%,-5%
CCCOC(=O)C(=O)NNc1ccccc1,-15%,5.2µM*,3.7µM*,i,-1%,-13%[11.3 µM]
Cc1cnc(-n2ncc(C(=O)NCCN3CCOCC3)c2C2CC2)nc1-c1cccs1,/,/,/,i,/,/
O=C(Nc1cc(Cl)cc(Cl)c1)c1ccc(F)c(S(=O)(=O)N2CCc3ccccc32)c1,4µM*,/,/,/,-76%,/
CN(c1ncnc2c1c(-c1ccccc1)cn2-c1ccc(F)cc1)C1CCCCC1,?,/,/,/,-51%,/
SMILES,TGFb inhibitor,HT1080 IDH1KD tx,HT1080-NT tox,ATXN viability,HepG2 viability,ATXN2 expr inh
C=C(C(=O)c1ccccc1)C(NC(C)(C)C)c1ccccc1 (stereo unspecified),?,5.8µM*,6.5µM*,?,-89%,7.5µM*
Cc1ccc(-c2n[nH]c3c2C(c2cccs2)N(c2ccc(Cl)cc2)C3=O)cc1 (stereo unspecified),11µM*,/,/,?,13µM*,?
CCn1nc(C)c2c(-c3ccccc3)cc(=O)n(C(C)C(=O)NCCC(C)C)c21 (stereo unspecified),-1%,/,/,i,-18%,-9%
O=C(NCCCN1CCOCC1)c1ccc2c(c1)N(Cc1c(F)cccc1Cl)C(=O)c1ccccc1S2,?,0%,-6%,?,-34%,/
O=C(O)CSCC(=O)NCc1c(Cl)cccc1Oc1ccccc1,15%,1%,18%,/,-5%,6%
COc1ccc(C2CC(=O)C=C(NCc3ccccc3)C2)cc1 (stereo unspecified),20%,18µM*,23µM*,i,-2%,-5%
CCCCNC(=O)C(CC)n1c(SCc2cccc(F)c2)nc2ccncc21 (stereo unspecified),-2%,/,/,/,0%,/
CC(C)Cn1cc(NC(=O)NCc2cccc(Cl)c2)c2ccccc2c1=O,-3%,/,/,i,-81%,-5%
CCOc1ccccc1NC(=O)Nc1cc(C(=O)NCc2ccc(C)cc2)ccc1N1CCCC1,0%,/,/,?,-9%,-6%
CNc1oc(-c2cccs2)nc1S(=O)(=O)c1ccccc1,-3%,-2%,-7%,i,-25%,0%
O=C(Nc1cccnc1)c1ccc([N+](=O)[O-])o1,?,?,?,i,-83%,1%
CCOC(=O)c1c(N2C(=O)C=CC2=O)sc(C)c1C,16µM*,5µM*,4µM*,?,-92%,?
O=C(COc1ccccc1C(=O)Nc1ccccc1)Nc1cccc(Cl)c1,/,-17%,-27%,/,/,/
Cc1cc(C(=O)COc2cccnc2[N+](=O)[O-])c(C)n1Cc1ccco1,-25%,21µM*,?,i,-21%,-9%
Oc1ccccc1C1CC(c2cccs2)=NC(c2ccc(Cl)cc2)N1 (stereo unspecified),20µM*,?,?,?,-93%,?
CN(C)c1ccc(-c2n(C)c3ccccc3[n+]2C)cc1,-29%,8.9µM*,5.6µM*,i,-2%,6%
CCC1CN(CC(=O)NCc2ccc3c(c2)OCO3)Cc2ccc(Cl)cc2O1 (stereo unspecified),/,/,/,i,/,/
O=c1ccc2ccccc2c2ccccc12,13µM*,5.8µM*,8.2µM*,?,-61%,5µM*
CCCCC[C@H]1CN(C2CCCCC2)C(=O)[C@@H]1CC(=O)NCc1ccccc1,11µM*,4%,-3%,/,16µM*!,?
COc1ccc(-c2cc3nc(-c4ccccc4)cc(N4CCN(C(=O)c5ccccc5)CC4)n3n2)cc1,-4%,-19%,-10%,i,-11%,-22%
